Assay outcomes deposited in PubChem BioAssay by National Center for Advancing Translational Sciences (NCATS).
HT1080 IDH1KD tx: kills HT-1080 cells with IDH1 knockdown | HT-1080 IDH1 knockdown viability, ATP luminescence, 48 h | Potency, µM (highest dose often 46.1 µM), most hits filed as cytotoxic | 2% of 360,000 active
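Knockdown cells (IDH1KD HT-1080) received compounds 2 h after plating at 750 cells/well and were kept 48 h at 37 °C in 5% FBS RPMI. A CellTiter-Glo luminescence read gave % activity for curve fitting.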
TDP1 cell noCPT: qHTS for Inhibitors of human tyrosyl-DNA phosphodiesterase 1 (TDP1): qHTS in cells in absence of CPT; DT40 Tdp1-/- hTDP1 cells, no CPT, ATP luminescence, 48 h; Potency, µM (highest dose often 46.2 µM), usual class: inhibitors; 15% of 420,000 active; AID 686978, 2013; note: nearly all actives have a fitted effect of over 55% in size
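Growth kinetics read by CellTiter-Glo luminescence after ≥48 hr at 37 °C. Cells: DT40 Tdp1-/- stably carrying human TDP1, 400 per well, compound exposure in the absence of CPT (DMSO vehicle).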
HT1080-NT tox: kills 2HG-producing HT-1080-NT fibrosarcoma cells. HT-1080-NT fibrosarcoma viability, CellTiter-Glo ATP luminescence, 48 h. Potency, µM (doses to about 46.1 µM), hits mostly cytotoxic. 1.6% of 360,000 active;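 note: NT is the 2HG producing partner of a matched IDH1 knockdown line; nearly all actives have a fitted effect of over 55% in size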
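Compounds were tested in concentration-response format on HT-1080-NT cells for 48 hours at 37 degrees C. Cell viability came from CellTiter-Glo luminescence; curves were classified by r2, response magnitude and activity.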
HepG2 viability: HepG2 cytotoxicity, counter-screen for TGF-b inhibitors; HepG2 CAGA-GFP viability, ATP luminescence, 18 h; Potency, µM (series often up to 46.1 µM), hits mostly cytotoxic; 0.76% of 410,000 active
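HepG2 CAGA-GFP cells (1000/well, DMEM with 1% FBS) received compound, then TGF-beta at 500 pg/mL final, and were incubated 18 hours at 37 degrees C. Viability was read by CellTiter-Glo luminescence. Media-only wells were set as complete cell-killing and DMSO as no toxicity.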
TGFb inhibitor: blocks TGF-b signaling; HepG2 CAGA-GFP TGF-b/SMAD3 reporter, GFP fluorescence, 18 h; TGF-beta stimulated, 500 pg/mL final; Potency, µM (series often up to 46.1 µM), most hits filed as inhibitors; 1.2% of 410,000 active; note: nearly all actives have a fitted effect of over 65% in size
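Per well, imaged GFP fluorescence of HEPG2 CAGA-GFP cells gives the signal; cells get compound, then TGF-beta (500 pg/mL final), 18 h at 37 degrees C; %Activity versus -TGF-beta and +DMSO controls.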
DT40 TDP1 CPT: growth inhibition of DT40 Tdp1-/-;hTDP1 cells with camptothecin (screen for TDP1 inhibitors); chicken DT40 Tdp1-/-;hTDP1 cells + 20 nM CPT, ATP luminescence, 48 h; Potency, µM (series often up to 46.2 µM), usual class: inhibitors; 12% of 420,000 active; note: nearly all actives have a fitted effect of over 55% in size
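Chicken DT40 Tdp1-/- cells complemented with human TDP1, 400 cells/well, exposed to compounds plus 20 nM camptothecin for at least 48 h at 37 C; viability read as ATP content by CellTiter-Glo luminescence.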
Numbers stand for hits; 0 = inactive; ? = inconclusive; - = not tested or not shown; ! = not active in a repeat; [ ] = dose if it differs, or a comment. Shown are actives, neighbours in structure and some others; about 17% of the full set was active somewhere. Calls come from the whole dose curve; as a rule, active = well fitted curve in the direction sought with a large enough effect; inconclusive = small, poorly fitted or top-dose-only effect, or another doubt; inactive = no such curve, though single readings can be large; an effect the other way counts as inactive or inconclusive.

SMILES | HT1080 IDH1KD tx | TDP1 cell noCPT | HT1080-NT tox | HepG2 viability | TGFb inhibitor | DT40 TDP1 CPT
COc1ccc(-c2cc3nc(-c4ccccc4)cc(N4CCC5(CC4)OCCO5)n3n2)cc1 | 0 | ? | 0 | 0 | 0 | 26µM
CCc1ccc(Cn2c(CNS(=O)(=O)c3ccc([N+](=O)[O-])cc3)nc3cccnc32)cc1 | - | ? | - | 0 | ? | ?
COCC(C)n1c(SCC(=O)N2CCc3ccccc3C2)nc2ccccc2c1=O (configuration not stated) | 0 | 1.8µM | 0 | 0 | 0 | 2.3µM
CCOc1cc(C2c3c(-c4cc(C)ccc4O)n[nH]c3C(=O)N2CCCOC(C)C)ccc1O (configuration not stated) | - | ? | - | 0 | 13µM | ?
COc1cccc(C(C)(O)c2nc(/C=C/c3ccccc3)cs2)c1 (configuration not stated) | 0 | 18.4µM | 0 | 0 | 14.1µM | ?
Cc1ncc(C[n+]2csc(CCOP(=O)(O)OP(=O)(O)O)c2C)c(N)n1 | - | 0 | - | - | - | 0
O=C(/C=C/c1ccco1)c1cccnc1 | 0 | ? | 0 | 0 | 0 | 0
CC1CCc2cc(F)ccc2N1C(=O)CCl (configuration not stated) | ? | 6.5µM | ? | 0 | 0 | 5.8µM
COc1ccc(CCN2C(=O)CC(C(C)c3ccccc3)C2=O)cc1OC (configuration not stated) | 0 | 0 | 0 | 0 | 0 | 0
CCN(CC(=O)NCc1cccs1)C(=O)c1ccc(N(C)S(=O)(=O)c2ccc(C)cc2)cc1 | 0 | ? | 0 | 0 | 0 | ?
CCCCNC(=O)[C@@H]1CC=C[C@@H]2CCN(Cc3ccc(Cl)c(Cl)c3)C(=O)[C@@H]21 | 0 | 8.91µM | 0 | 0 | 7.94µM | 11.2µM
COc1cc(-n2c(=O)c3ccccc3n(Cc3cccc(F)c3)c2=O)cc(OC)c1OC | 0 | 0 | 0 | 0 | 0 | 0
CCOC(=O)c1c(-c2cccs2)csc1NC(=O)CN1CC(C)OC(C)C1 (configuration not stated) | ? | 23µM | ? | 20µM | ? | 26µM
O=C(CN1CCN(S(=O)(=O)c2ccccc2)CC1)Nc1ccc2c(c1)CCC2 | 0 | 15µM | 0 | 0 | 0 | ?
Cc1nc2c(ccc3c2ccc2nc(C)sc23)s1 | 0[9.24 µM] | 0 | 0 | 0 | 0 | 0
O=C(Nc1cccc(F)c1)C1CCN(c2nc3ccccc3[nH]2)CC1 | - | ? | - | 0 | 0 | 23.1µM
Cc1nnc2c3ccccc3nc(Nc3ccc(F)cc3Cl)n12 | - | 0 | - | 0 | 0 | 0
CCc1cc2c(=O)c(-c3cscn3)coc2c(CN(C)C)c1O | 0 | 2.3µM | 0 | 0 | 0 | 1.5µM
Oc1ccc(-c2nc3ccccn3c2Nc2ccc3c(c2)OCCO3)cc1 | - | ? | - | 0 | 0 | ?
Cc1ccc(NS(=O)(=O)c2ccc3c(c2)n(C)c(=O)n3C)cc1 | 0 | 0 | 0 | 0 | 0 | ?
Cc1ccc(-c2cc3nc(-c4ccccc4)cc(N4CCOCC4)n3n2)cc1 | 0 | ? | 0 | 0 | 0 | 0
O=C(CN1C(=O)NC2(CCCCC2)C1=O)Nc1ccc(F)cc1 | 0 | 0 | 0 | 0 | 0 | 0
C=CC(=O)Nc1cccc(Nc2nc(N[C@H]3CC[C@H](N(C)C)CC3)nc3c2ncn3C(C)C)c1 | 0.651µM | 0.206µM | ? | 0 | 0.708µM | 0.146µM
Cc1ccn2c(Nc3ccc4c(c3)OCO4)c(-c3ccc(O)cc3)nc2c1 | 0 | ? | 0 | 0 | 0 | 23.1µM
Cc1ccccc1OCC(=O)N1CCC(c2nc3ccccc3s2)CC1 | - | ? | - | 0 | ? | ?
SMILES | HT1080 IDH1KD tx | TDP1 cell noCPT | HT1080-NT tox | HepG2 viability | TGFb inhibitor | DT40 TDP1 CPT
OC[C@@H]1CN(Cc2ccccc2)C[C@H](n2cnc3c(NC4CCCC4)ncnc32)O1 | 0 | ? | 0 | 0 | 0 | ?
COc1ccccc1CNC(=O)CS(=O)(=O)Cc1nc(-c2ccccc2C)oc1C | - | 0 | - | 0 | ? | 0
O=C(CN1C(=O)COc2ccc(S(=O)(=O)N3CCCCCC3)cc21)N1CCN(c2ccc(Cl)cc2)CC1 | - | - | - | 0 | 0 | -
O=C(Nc1ccc(OC(=O)c2ccccc2)c(-c2nc3ccccc3s2)c1)c1ccccc1 | 0 | ? | 0 | 0 | 0 | 18µM
Cc1cc(C)c2sc(NNC(=O)c3ccc(S(=O)(=O)N4CCc5ccccc5C4)cc3)nc2c1 | ? | 2.6µM | ? | 0 | ? | 3.3µM
Cc1ccc(-n2cnc3cc(C(=O)NCc4ccc(F)cc4)ccc32)c(C)c1 | - | ? | - | 0 | ? | 21µM
COc1ccc(NC(=O)N2CC3(CCN(C(=O)c4c(C)noc4C)CC3)C2)cc1 | - | 0 | - | - | - | 0
